High-throughput results: PubChem BioAssay, several laboratories
APP 5UTR inh: APP translation inhibition; hit rate 0.82% among 190,000; SH-SY5Y APP 5'UTR-luciferase reporter, luminescence; inhibition, % at 2 µM;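 active = inhibition above a set limit, derived from the sample mean plus 3 SD, cut at about 45% in these data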
Ba/F3 V617F tox: reduce viability of Ba/F3 cells dependent on JAK2V617F. Ba/F3 EpoR-JAK2V617F viability, ATP luminescence. inhibition, % at 5.6 µM. hit rate 1.1% among 220,000;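 active = inhibition above the campaign mean plus 3 SD over all tested compounds, cut at about 24% in these data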;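 also: cytokine-independent growth of Ba/F3 cells driven by EpoR plus mutant JAK2; 0% = DMSO-treated cells and 100% = JAK inhibitor I control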
aSyn UTR inh: MLPCN primary screen, SNCA 5' untranslated region | alpha-synuclein 5'UTR reporter, inhibitor activity | inhibition, % (tested at 7.5 µM) | hit rate 0.82% among 300,000 | AID 1813; in the data active = inhibition above about 60%;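 also: H4 neuroglioblastoma cells stably carrying SNCA 5'UTR luciferase fusion; 0% = DMSO wells and 100% = positive control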
IEC-6 tox: kills IEC-6 intestinal cells in KLF5 counter-screen; IEC-6 cytotoxicity, luminescence viability; inhibition, % at 5 µM; hit rate 0.78% among 290,000; AID 1825; in the data active = inhibition above about 22%;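 also: 0% = plate median of test compound wells and 100% = cytotoxic reference compound wells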
KLF5 inh: inhibitors of KLF5 expression. DLD-1 KLF5 promoter-luciferase reporter, luminescence. AID 1700. inhibition, % at 5 µM. hit rate 0.23% among 290,000;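 active = inhibition above a per-plate limit of that plate's mean compound inhibition plus 3 SD, cut at about 60% in these data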;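 also: 0% = DMSO wells and 100% = LY294002 at 200 µM; higher means less KLF5 promoter-driven luciferase light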
BaF3 parental: counter-screen for JAK2V617F inhibitors: parental Ba/F3 viability inhibitors | CellTiter-Glo ATP luminescence | inhibition, % at 5.6 µM | hit rate 1.1% among 220,000 | AID 1486;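 active = inhibition above a per-campaign cutoff, the mean inhibition of all tested compounds plus 3 SD, cut at about 27% in these data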;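 also: 0% = DMSO wells and 100% = JAK Inhibitor I control wells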
Active calls of the source: *; · = no result given. Hits are enriched below; roughly 2.2% of the tested compounds scored in any of these assays.

SMILES	APP 5UTR inh	Ba/F3 V617F tox	aSyn UTR inh	IEC-6 tox	KLF5 inh	BaF3 parental
COc1ccccc1N1C(=O)c2cccc3c(C(=O)O)ccc(c23)C1=O	4.6	-1.6	-2.8	-2.2	-13.7	2.8
Cc1ccc(-c2nc3ccccn3c2Nc2ccccc2)o1	0.4	-1.5	-16.3	-2.8	-35.6	92.2*
CCN1/C(=C\C(=S)Nc2ccccc2)Sc2ccccc21	-63.2	-2.4	-143.6	10.7	-27.0	6.8
COC(=O)Nc1ccc(S(=O)(=O)N2CCCc3ccccc32)cc1	89.8*	84.8*	84.1*	73.8*	51.2	78.6*
COc1ccc(-c2csc3ncnc(N4CCN(c5ccc(OC)cc5)CC4)c23)cc1	·	·	-3.4	1.9	-7.0	·
CC1(C)N=c2ccc([N+](=O)[O-])c(N)c2=[N+]1[O-]	·	69.0*	21.1	-2.3	-11.9	62.6*
COc1ccc(OC)c(/C=C2\SC(N3CCCCC3)=NC2=O)c1	·	·	-17.4	3.6	-39.9	·
Cc1ccc(C#CC[N+]2(C)CCCCC2)cc1	·	54.2*	-1.4	3.7	-44.8	57.4*
CN(C)N1C(N)=C(C#N)C(c2ccc3c(c2)OCO3)C2=C1CC(C)(C)CC2=O (configuration not stated)	·	·	-1.2	-10.4	-4.9	·
C=C1CCC[C@]2(C)C[C@H]3OC(=O)C(CNC(C)(CO)CO)[C@H]3CC12 (some centres not stated)	·	·	-32.3	3.7	-2.4	·
C=CCN1CCN(C(=O)c2ccc3c(c2)OCO3)CC1	·	·	12.0	-0.8	-18.6	·
COCCN(C(=O)COC(=O)c1ccc(Cl)nc1)c1c(N)n(Cc2ccccc2)c(=O)[nH]c1=O	·	·	-12.4	·	·	·
C=CCNc1nc2c(c(=O)n(C)c(=O)n2C)n1Cc1ccc(F)cc1	1.2	40.0*	5.9	-1.4	-40.2	39.9*
Cc1c(C(=O)N2CCC[C@H]2C(N)=O)oc2c(F)cccc12	·	·	-40.3	-1.9	-49.2	·
Cc1[nH]c2ccc(F)cc2c1CCN(Cc1cccnc1)C(=S)Nc1cccc(F)c1	-15.3	31.1*	17.7	4.3	-13.4	28.4*
c1ccc(Cc2cc[n+](Cc3ccccn3)cc2)cc1	·	57.1*	3.4	2.4	-22.2	64.8*
Clc1ccc(CSc2nncn2-c2ccccn2)cc1	0.2	-2.3	1.6	1.8	-18.0	6.5
COc1ccc(CCNc2cc(N3CCN(C(=O)c4ccc(C)cc4)CC3)ccc2[N+](=O)[O-])cc1OC	-7.0	1.1	2.1	-2.3	-16.7	43.4*
COc1ccc(S(=O)(=O)N2CCCCCC2)cc1C(=O)N(CC(C)C)C1CCS(=O)(=O)C1 (configuration not stated)	·	·	-2.1	·	·	·
O=C(Nc1ccc(N2CCCC2)cc1)c1ccc(Cl)cc1Cl	·	·	-88.4	0.5	-60.3	·
CCCNC(=S)N1CCC(C(=O)c2ccc(OC)cc2)CC1	60.1*	-1.3	17.1	-4.5	-11.6	7.8
CC(=O)N1CCC(=NNC(=O)c2cccs2)CC1	-116.7	14.8	-114.8	8.9	-133.9	53.0*
O=C(CCc1ccccc1)NC(c1cccs1)c1cc(Cl)c2cccnc2c1O (configuration not stated)	68.1*	-1.2	88.2*	-4.3	-14.2	1.2
CC(C)C[C@@H](CN=[N+]=[N-])N1CCN(Cc2ccccc2)CCC1=O	·	·	6.8	5.0	6.4	·
O=C(Nc1nc(-c2ccccn2)cs1)C1CC1	-2.9	-0.9	-110.7	2.5	-37.5	3.3
SMILES	APP 5UTR inh	Ba/F3 V617F tox	aSyn UTR inh	IEC-6 tox	KLF5 inh	BaF3 parental
CCOc1cc(/C=C(\C#N)C(=O)Nc2ccc(S(N)(=O)=O)cc2)ccc1OCCN1CCOCC1	·	·	-1.2	2.7	-4.9	·
CCN(CC(=O)Nc1ccccc1OC)CC(=O)Nc1ccccc1-c1ccccc1	2.8	2.2	·	24.3*	16.8	1.8
Cc1ccn2c(Nc3ccc4c(c3)OCO4)c(-c3ccccn3)nc2c1	52.4*	-3.4	-50.4	-5.6	-48.9	3.6
O=C1C=C(N2CCOCC2)c2ccccc2C1=O	·	·	113.6*	-6.9	-17.5	·
O=C(OCCN1C(=O)c2cccc3c(N4CCOCC4)ccc(c23)C1=O)c1cc(Cl)cc(Cl)c1	88.5*	2.4	·	-8.7	-21.0	6.1
O=C1CCC/C1=C\Nc1ccc(Cl)c([N+](=O)[O-])c1	·	1.0	-14.8	0.3	-1.8	58.4*
CCCn1nnnc1NC(=O)COc1ccc(Br)cc1	-1.5	1.8	-3.9	7.8	-4.5	1.2
CCOC(=O)C1CCN(Cc2ccccc2C(F)(F)F)CC1	-53.8	-3.4	30.6	-2.6	22.3	-2.4
